Test results published in PubChem BioAssay AID588445 (Southern Research Specialized Biocontainment Screening …, 2011).
Inconclusive results are not listed. Calls of active or inactive are those of the source. How the calls were made is not given here.

assay: Vero cell cytotoxicity, dose response, cytotoxicity control for M. tuberculosis inhibitor project, purified and synthesized compounds, set 6 (AID 588445); details: cytotoxicity counter-screen; series mostly up to 100 µM

Structure (SMILES)	outcome
CCOC(=O)CSc1ncnc2c1cnn2-c1ccccc1	inactive
CC1CC(C)CN(C(=O)C2CCC(CNc3c(N4CCCCC4)c(=O)c3=O)CC2)C1 (stereo unspecified)	inactive
COc1ccc(N2CCN(C(=O)c3ccc(CNc4c(N5CCOCC5)c(=O)c4=O)cc3)CC2)cc1	inactive
CC(C)OC(=O)CSc1ncnc2c1cnn2-c1ccccc1	inactive
COC(=O)CSc1ncnc2c1cnn2-c1ccc(C)cc1C	inactive
CCOC(=O)CSc1ncnc2c1cnn2-c1ccc(C)cc1C	inactive
